PubChem BioAssay (NCI)
Compounds without any hit were thinned out: in the full panel of roughly 83,000, 20% have a hit.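 Single-dose data. Exposure time 48 hours. Values below 10 considered active.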 Calls of active or inactive are those of the source.

tested on: HL-60(TB) leukemia; test: NCI-60 one-dose screen, 48 h (100 = growth as untreated, 0 = no growth, -100 = all killed); settings: 10 µM unless noted

Structure (SMILES) | growth
Clc1ncn[nH]1 | 103% (inactive)
Cc1ccc(-c2nn(C)c(=O)c3noc(-c4ccc(C)cc4)c23)cc1 | 29.3% (inactive)
CCCCc1ccc(C(O)(CCN2CC3CCC(CC3)C2)c2ccccc2)cc1 (stereo not given) | 84.5% (inactive)
Nc1c(-c2nc3ccc(Br)cc3c(=O)[nH]2)nnn1-c1ccccc1 | 103% (inactive)
Cc1cc(C(=O)Nc2ncnc3nc[nH]c23)no1 | 91.1% (inactive)
N#CC(I)CS(=O)(=O)c1ccccc1 (stereo not given) | 99% (inactive)
OCC1OC(n2ccc3c(NO)ncnc32)C(O)C1O (stereo not given) | -35.1% (active)
NC(=O)c1cccc(-n2ccc3cc(NC(=O)c4ccc(N5CCOCC5)c(C(F)(F)F)c4)ccc32)n1 | 51.1% (inactive)
COc1cccc(-c2cn3nc(-c4cn(C)c5ccccc45)sc3n2)c1 | 104% (inactive)
CCn1cc(C(=O)O)c(=O)c2cc(F)c(N3CCN(S(=O)(=O)c4ccc(OC)c(OC)c4)CC3)cc21 | 91.3% (inactive)
CC(=O)OC1Oc2ccccc2-c2oc(=O)c(-c3cc4ccc(N(C)C)cc4oc3=O)cc21 (stereo not given) | -9.4% (active)
CC[C@@H](C)[C@H](NC(=O)Cn1cc(CNC(=O)[C@@H](NC(=O)OCc2ccccc2)C(C)C)nn1)C(=O)O | 113% (inactive)
CN1CCN(Cc2ccc(NC(=O)c3cncc(C#Cc4cnc(N)c5cccnc45)c3)cc2C(F)(F)F)CC1 | -13.9% (active)
O=C1/C(=C/c2ccc([N+](=O)[O-])cc2)COc2ccc(O)c(O)c21 | -14.6% (active)
Cc1ccc(S(=O)(=O)c2nc(-c3ccccc3)oc2S(C)=O)cc1 (stereo not given) | -47.4% (active)
N#Cc1ccc(-n2nnc3ccccc32)cc1C#N | 108% (inactive)
O=C(N/N=C/c1ccc(Cl)cc1)c1ccc(NC(=O)c2ccccn2)cc1 | 103% (inactive)
O=NN(Cc1cccnc1)C(=O)NC1CCCCC1 | 120% (inactive)
CC(=O)O[C@H]1CC2CCC3C(CC[C@@]4(C)C3C[C@H]([N+]3(C)CCCCC3)[C@@H]4OC(C)=O)[C@@]2(C)C[C@@H]1N1CCCCC1 (stereo not given in full) | 107% (inactive)
CCCCCCCCC(=O)Nc1ccc(O)cc1 | 61.5% (inactive)

Structure (SMILES) | growth
COc1cc(-c2nc3c(ncc4ccc(=O)n(-c5ccccc5)c43)s2)cc(OC)c1OC | 94.1% (inactive)
Cc1cc2nc3c4cc(C=O)ccc4n(CCN(C)C)c3nc2cc1C | 16.9% (inactive)
CC(C)(C)c1cc(C[P+](c2ccc(Cl)cc2)(c2ccc(Cl)cc2)c2ccc(Cl)cc2)cc(C(C)(C)C)c1O | 3.1% (active)
CC(=O)NCCSC(=O)C(=O)SCCNC(C)=O | 83.6% (inactive)
COC(=O)[C@]12CC[C@@H](C)[C@H](C)[C@@H]1C1=CC[C@@H]3[C@@]4(C)C[C@@H](O)OC[C@](C)(C=O)C4C(=O)C[C@@]3(C)[C@]1(C)CC2 (stereo not given in full) | -13.3% (active)
O=C1Nc2c(ccc(Cl)c2Cl)/C1=C\c1ccc(C(F)(F)F)cc1 | 51.8% (inactive)
CC(=O)Nc1ccc2c(c1)C(=O)c1cccc(C(=O)O)c1-2 | 97.2% (inactive)
COc1cc(NCCC2CCCCN2)c2ncccc2c1OC (stereo not given) | 0.805% (active)
C=C(C)[C@@H]1CC[C@]2(C(=O)OC)CC[C@]3(C)[C@H](CC[C@@H]4[C@@]5(C)CC/C(=N\OCCC(=NCCC#N)NOCCC#N)C(C)(C)[C@@H]5CC[C@]43C)[C@@H]12 | 0.897% [100 µM] (active)
Nc1ccn(C2CC(N)C(CO)O2)c(=O)n1 (stereo not given) | 84.6% (inactive)
CCCCCCCCO/N=C\c1c2c(O)c3c(O)c(C)c4c(c3c1O)C(=O)C(C)(O/C=C\C(OC)C(C)C(OC(C)=O)C(C)C(O)C(C)C(O)C(C)/C=C\C=C(\C)C(=O)N2)O4 (stereo not given) | -10.2% (active)
C[C@H]1[C@H]2C3=CC[C@@H]4[C@@]5(C)C/C(=C/c6ccncc6)C(=O)C(C)(C)[C@@H]5CC[C@@]4(C)[C@]3(C)CC[C@@]2(C(=O)N2CCN(C)CC2)CC[C@@H]1C | 57.3% (inactive)
COc1cc2c(c(OC)c1)C1c3ccccc3NC(=O)N1CC2 (stereo not given) | -3.91% (active)
NCCn1cc(-c2nc(-c3c[nH]c4ncccc34)cs2)c2cc(F)ccc21 | 62% (inactive)
N#C/C(=C/C=C/c1ccccc1)S(=O)c1ccccc1 (stereo not given) | -16.5% (active)
Cc1cc2cn3c4ccc(O)cc4nc(N)c3c2cc1C | -32.5% (active)
Cn1c(I)c(C#C[Si](C)(C)C)c(=O)[nH]c1=O | -67.8% (active)
Clc1ccc2c(NCCCNc3nc(-n4ccnc4)nc4ccccc34)ccnc2c1 | 69.4% (inactive)
Cc1ccc2oc(=O)cc(-c3cc(-c4cc5ccccc5oc4=O)nc(N)c3C#N)c2c1 | 93.5% (inactive)
C/C(=C\CCc1ccsc1)CC/C=C(\C)CCCN1CCC(CO)CC1 | -49.9% (active)
